Reference: the supplement of paper PMC11732987, “Enantioselective OTUD7B fragment discovery through chemoproteomics screening and high-throughput optimisation” (Communications Chemistry, 2025)

Assays:
Assay in all cases: log2 ratio of Biotin-Ahx-Ub-VS probe labelling (fragment/DMSO); higher = less target engagement (more negative = stronger competition), active = hit call of the paper (q ≤ 0.05, log2 ratio ≤ -1)
Details in all cases: compound concentration: 200 uM; treatment time: 3 h
[1] = biological target: USP34 (UniProt Q70CQ2)
Chain of USP34 (Q70CQ2 whole entry, the tested form may be a part): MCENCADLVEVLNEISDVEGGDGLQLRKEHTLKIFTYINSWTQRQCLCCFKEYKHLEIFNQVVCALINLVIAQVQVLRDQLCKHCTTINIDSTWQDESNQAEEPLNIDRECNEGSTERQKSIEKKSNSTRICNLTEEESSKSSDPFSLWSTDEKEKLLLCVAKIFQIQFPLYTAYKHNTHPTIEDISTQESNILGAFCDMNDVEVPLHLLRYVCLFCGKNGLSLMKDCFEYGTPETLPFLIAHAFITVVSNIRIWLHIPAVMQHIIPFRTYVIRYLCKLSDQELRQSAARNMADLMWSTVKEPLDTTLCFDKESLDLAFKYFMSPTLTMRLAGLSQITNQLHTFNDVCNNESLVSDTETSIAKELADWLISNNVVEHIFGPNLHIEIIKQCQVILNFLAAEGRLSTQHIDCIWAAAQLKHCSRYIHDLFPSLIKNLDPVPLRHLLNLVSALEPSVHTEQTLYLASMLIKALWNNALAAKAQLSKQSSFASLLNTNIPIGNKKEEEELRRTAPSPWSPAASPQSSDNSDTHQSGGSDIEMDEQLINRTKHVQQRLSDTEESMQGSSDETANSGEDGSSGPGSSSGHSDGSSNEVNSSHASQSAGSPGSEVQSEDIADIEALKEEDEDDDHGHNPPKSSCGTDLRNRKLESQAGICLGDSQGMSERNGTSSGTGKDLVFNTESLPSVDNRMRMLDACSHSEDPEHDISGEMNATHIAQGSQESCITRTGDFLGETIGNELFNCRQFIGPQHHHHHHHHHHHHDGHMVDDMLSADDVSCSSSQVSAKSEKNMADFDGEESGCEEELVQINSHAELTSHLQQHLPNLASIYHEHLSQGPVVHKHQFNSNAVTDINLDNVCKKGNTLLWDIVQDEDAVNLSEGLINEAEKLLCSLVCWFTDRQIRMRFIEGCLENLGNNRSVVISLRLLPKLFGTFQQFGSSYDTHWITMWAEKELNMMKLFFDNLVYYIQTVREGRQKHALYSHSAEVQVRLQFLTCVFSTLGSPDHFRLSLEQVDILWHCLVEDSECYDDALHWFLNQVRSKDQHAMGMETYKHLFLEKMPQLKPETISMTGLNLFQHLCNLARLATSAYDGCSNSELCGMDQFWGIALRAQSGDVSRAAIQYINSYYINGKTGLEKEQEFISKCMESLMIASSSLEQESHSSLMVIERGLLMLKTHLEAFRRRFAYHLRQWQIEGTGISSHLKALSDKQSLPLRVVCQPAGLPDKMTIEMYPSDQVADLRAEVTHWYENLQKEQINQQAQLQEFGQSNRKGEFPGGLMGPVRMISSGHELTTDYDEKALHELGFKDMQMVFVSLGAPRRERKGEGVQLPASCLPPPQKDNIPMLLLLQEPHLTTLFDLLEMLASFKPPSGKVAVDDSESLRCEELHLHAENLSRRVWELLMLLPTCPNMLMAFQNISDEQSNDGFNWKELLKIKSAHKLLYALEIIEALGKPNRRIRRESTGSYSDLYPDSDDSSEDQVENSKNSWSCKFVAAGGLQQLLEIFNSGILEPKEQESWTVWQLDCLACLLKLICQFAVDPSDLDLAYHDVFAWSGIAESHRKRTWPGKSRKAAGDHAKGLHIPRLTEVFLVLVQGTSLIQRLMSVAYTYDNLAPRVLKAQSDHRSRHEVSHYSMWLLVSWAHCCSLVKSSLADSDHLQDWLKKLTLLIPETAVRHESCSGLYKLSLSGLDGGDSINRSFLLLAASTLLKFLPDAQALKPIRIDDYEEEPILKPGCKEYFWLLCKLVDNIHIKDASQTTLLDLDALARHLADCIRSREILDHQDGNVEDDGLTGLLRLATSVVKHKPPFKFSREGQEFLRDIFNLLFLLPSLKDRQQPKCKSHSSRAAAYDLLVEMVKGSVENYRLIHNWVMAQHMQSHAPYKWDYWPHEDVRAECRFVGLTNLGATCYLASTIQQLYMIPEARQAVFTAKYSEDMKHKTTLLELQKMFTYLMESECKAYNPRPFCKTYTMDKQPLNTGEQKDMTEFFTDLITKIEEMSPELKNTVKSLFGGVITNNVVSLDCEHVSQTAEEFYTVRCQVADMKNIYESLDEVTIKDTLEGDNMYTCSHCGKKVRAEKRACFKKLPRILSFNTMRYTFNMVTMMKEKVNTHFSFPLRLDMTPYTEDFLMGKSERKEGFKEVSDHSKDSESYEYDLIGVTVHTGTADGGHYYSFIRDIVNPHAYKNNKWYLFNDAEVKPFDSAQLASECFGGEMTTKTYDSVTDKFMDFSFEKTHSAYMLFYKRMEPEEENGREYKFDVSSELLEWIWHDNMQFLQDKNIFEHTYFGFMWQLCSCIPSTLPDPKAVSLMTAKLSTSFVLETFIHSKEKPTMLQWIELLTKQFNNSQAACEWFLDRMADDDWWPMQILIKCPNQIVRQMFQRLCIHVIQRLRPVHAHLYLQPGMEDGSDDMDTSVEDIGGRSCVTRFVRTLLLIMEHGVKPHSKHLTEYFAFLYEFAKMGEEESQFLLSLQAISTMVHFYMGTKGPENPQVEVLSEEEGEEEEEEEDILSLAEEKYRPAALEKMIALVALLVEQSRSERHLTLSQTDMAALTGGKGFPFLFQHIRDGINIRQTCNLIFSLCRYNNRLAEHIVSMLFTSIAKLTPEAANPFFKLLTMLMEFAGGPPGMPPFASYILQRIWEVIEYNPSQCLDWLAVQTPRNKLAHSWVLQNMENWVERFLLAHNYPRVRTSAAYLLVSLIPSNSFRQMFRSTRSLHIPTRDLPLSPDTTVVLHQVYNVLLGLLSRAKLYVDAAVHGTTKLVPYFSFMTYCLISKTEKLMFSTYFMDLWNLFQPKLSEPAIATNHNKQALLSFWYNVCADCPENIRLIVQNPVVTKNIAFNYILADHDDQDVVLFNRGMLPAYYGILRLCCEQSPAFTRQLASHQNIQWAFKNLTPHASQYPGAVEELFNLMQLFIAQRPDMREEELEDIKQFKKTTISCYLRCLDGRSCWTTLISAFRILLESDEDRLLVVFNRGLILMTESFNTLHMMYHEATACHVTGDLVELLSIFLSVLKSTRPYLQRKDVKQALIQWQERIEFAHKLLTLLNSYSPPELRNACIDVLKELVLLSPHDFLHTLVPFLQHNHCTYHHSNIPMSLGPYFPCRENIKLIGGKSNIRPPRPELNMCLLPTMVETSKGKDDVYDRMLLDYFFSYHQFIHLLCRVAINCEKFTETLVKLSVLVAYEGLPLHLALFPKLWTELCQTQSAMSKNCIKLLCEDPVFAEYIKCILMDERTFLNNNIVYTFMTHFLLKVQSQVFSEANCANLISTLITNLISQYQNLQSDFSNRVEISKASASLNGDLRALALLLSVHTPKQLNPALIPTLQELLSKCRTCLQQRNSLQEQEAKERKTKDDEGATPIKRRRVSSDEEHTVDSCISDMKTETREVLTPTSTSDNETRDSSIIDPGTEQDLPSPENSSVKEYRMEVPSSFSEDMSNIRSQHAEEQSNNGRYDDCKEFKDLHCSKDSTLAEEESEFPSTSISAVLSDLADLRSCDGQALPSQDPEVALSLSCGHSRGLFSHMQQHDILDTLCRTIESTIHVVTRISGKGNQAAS
Summary of the method: (§1)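 HEK293T lysate, 495 µg per sample in Tris/CHAPS/IGEPAL buffer with protease inhibitors, was treated in triplicate with fragment at 200 µM or vehicle for 3 h and then with Biotin-Ahx-Ub-VS at 0.5 µM final for 1 h. Labelled DUBs were NeutrAvidin-enriched, digested with LysC and trypsin, and run by diaPASEF LC-MS/MS. Spectronaut label-free quantities were global-median-normalised, and values are average log2 fragment/vehicle ratios by unpaired t-test on proteins with ≥2 unique peptides.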

[2] = biological target: T1, USP36 (UniProt Q9P275)
T1 sequence (whole entry): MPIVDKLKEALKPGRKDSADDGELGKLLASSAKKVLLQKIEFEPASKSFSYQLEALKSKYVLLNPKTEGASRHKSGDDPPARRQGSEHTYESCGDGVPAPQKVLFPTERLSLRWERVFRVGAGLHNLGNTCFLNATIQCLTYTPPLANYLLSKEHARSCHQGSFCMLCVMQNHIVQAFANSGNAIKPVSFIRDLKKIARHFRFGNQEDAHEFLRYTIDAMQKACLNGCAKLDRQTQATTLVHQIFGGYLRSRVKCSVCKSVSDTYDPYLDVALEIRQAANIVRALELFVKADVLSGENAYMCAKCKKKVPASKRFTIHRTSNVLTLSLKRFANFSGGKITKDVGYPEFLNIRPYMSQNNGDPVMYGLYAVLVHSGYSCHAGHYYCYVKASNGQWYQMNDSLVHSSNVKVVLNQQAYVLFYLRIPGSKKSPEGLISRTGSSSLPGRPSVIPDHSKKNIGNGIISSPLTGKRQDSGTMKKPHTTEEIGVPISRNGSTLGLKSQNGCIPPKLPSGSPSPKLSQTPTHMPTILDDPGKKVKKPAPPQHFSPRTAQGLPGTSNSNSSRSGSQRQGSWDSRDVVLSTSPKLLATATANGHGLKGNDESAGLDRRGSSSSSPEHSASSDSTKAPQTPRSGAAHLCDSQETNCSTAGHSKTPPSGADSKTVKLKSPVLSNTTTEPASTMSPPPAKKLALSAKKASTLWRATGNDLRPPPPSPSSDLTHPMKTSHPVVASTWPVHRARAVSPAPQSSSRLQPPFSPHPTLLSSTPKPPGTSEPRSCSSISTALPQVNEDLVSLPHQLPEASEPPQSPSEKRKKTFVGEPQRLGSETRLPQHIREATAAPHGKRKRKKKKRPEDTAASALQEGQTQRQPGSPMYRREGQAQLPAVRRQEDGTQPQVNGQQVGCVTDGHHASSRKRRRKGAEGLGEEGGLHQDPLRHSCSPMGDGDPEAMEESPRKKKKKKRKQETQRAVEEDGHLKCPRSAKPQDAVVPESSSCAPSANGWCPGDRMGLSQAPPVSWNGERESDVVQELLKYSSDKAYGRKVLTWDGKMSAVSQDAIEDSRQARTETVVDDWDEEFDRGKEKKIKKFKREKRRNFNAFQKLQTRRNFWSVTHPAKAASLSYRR
Summary of the method: as §1

[3] = biological target: T2, USP38 (UniProt Q8NB14)
T2 sequence (whole entry): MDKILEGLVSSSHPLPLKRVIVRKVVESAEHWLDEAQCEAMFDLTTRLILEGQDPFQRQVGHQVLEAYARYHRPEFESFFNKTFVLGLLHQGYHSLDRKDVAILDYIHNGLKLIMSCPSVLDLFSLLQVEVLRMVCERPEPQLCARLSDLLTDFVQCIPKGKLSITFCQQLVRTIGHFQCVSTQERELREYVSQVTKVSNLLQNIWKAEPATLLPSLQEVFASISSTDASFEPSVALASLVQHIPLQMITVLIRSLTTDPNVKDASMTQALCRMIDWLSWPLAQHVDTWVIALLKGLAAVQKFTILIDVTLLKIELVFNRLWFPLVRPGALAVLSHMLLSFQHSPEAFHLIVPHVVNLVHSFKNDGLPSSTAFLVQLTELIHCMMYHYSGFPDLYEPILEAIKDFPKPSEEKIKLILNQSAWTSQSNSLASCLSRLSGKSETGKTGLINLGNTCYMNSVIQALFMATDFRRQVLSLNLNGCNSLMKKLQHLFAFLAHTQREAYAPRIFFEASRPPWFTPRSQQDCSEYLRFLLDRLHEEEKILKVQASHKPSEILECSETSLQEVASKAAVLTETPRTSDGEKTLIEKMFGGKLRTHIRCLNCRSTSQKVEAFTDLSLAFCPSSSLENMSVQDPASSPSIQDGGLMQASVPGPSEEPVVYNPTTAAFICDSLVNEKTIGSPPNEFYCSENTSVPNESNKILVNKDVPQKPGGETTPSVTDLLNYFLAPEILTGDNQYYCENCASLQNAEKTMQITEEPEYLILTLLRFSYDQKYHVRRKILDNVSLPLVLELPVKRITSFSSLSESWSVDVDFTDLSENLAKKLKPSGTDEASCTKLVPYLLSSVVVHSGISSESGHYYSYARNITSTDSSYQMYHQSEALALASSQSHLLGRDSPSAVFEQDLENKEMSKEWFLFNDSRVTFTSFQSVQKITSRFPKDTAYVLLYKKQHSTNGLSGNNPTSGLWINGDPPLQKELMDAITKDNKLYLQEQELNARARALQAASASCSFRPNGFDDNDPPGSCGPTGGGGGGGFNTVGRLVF
Summary of the method: as §1

[4] = biological target: T3, USP39 (UniProt Q53GS9)
T3 sequence (whole entry): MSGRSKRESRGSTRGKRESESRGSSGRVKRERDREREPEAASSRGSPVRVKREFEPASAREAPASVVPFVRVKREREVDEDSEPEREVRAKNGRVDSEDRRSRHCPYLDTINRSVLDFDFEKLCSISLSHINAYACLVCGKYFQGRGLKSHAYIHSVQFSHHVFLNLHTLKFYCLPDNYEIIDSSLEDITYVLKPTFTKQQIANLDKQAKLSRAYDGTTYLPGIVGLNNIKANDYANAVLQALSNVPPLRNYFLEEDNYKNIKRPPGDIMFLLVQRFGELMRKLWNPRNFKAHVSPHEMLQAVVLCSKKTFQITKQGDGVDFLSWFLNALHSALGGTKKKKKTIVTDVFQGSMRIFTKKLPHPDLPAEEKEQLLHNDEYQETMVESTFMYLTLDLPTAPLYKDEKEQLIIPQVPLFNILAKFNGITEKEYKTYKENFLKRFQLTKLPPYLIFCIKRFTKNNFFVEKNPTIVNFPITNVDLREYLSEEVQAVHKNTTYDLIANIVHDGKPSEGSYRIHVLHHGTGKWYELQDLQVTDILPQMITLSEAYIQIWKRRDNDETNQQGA
Summary of the method: as §1

[5] = biological target: T4, USP4 (UniProt Q13107)
T4 sequence (whole entry): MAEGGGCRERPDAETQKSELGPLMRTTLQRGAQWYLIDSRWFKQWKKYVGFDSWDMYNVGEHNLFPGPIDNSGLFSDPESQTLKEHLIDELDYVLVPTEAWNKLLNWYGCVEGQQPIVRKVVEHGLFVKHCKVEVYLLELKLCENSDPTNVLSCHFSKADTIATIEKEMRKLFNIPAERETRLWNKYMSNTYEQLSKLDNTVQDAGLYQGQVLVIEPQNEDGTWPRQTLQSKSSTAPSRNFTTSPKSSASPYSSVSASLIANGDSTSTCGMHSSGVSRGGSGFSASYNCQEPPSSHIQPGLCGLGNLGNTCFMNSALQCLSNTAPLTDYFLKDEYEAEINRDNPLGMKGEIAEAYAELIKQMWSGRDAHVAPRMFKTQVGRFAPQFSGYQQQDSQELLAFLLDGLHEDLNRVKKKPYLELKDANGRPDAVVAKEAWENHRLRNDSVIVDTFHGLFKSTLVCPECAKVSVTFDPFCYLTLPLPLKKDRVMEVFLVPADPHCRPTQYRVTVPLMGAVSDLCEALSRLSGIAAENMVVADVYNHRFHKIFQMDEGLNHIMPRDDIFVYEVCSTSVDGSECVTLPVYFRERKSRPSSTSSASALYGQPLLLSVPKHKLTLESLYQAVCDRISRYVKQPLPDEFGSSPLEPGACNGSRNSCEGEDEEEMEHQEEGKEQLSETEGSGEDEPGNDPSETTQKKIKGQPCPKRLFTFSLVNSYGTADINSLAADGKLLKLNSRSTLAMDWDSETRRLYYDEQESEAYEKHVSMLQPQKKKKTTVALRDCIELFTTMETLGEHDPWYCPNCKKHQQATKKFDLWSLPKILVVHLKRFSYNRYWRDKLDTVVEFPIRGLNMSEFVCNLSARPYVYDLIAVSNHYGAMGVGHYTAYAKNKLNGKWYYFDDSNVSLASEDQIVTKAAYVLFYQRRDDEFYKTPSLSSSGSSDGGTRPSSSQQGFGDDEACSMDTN
Summary of the method: as §1

Measured: log2 ratio of Biotin-Ahx-Ub-VS probe labelling

O=C(CCl)NC1CCC2(CC1)OCCO2
inactive: [1] -0.314 | [2] -0.227 | [3] -0.0225 | [4] 0.0631 | [5] -0.0958
